Assay [1] can be described thus: P. berghei load reduction in hepatocytes – cell-based, HepG2, luciferase luminescence, HepG2 viability, primary screen (AID 624349; in the data active = parasite load remaining mostly below about 12%, no sharp cut-off; inactive = mostly above about 10%;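 note: 100% = mean of DMSO negative control wells on the same plate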). The following applies: P. berghei liver stage in HepG2, luciferase luminescence, concentration not given here; parasite load remaining: stronger effect = lower value; viability: measured here: HepG2 viability without parasites.
A short description of assay [2]: EMT-state selective cytotoxicity in co-culture – imaging, PC-3E GFP, TEM4-18 mCherry, primary screen (AID 1345086;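 active = compounds killing one labelled cell type while sparing the other, by normalised counts and ratio limits, not self-fluorescent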;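 for all read-outs here: cells exposed to compound for 72 h before imaging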;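 for red/green cell ratio (normalised): normalised mesenchymal count divided by normalised epithelial count so high means epithelial killing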). The following applies: PC-3E GFP / TEM4-18 mCherry co-culture, imaging cell counts, at 1 µM; for red/green cell ratio (normalised): actives lie on both sides, counts scaled to control wells, 1 = unselective.
The nature of assay [3]: viability loss with induced miR-34 in A549 – imaging, A549 dox-inducible miR-34, nuclei and caspase counts, primary screen (AID 1347080). The note with it: A549 miR-34 inducible, Hoechst nuclei count, 48 h.
Assay [4] is described as follows: MELAS cybrid and Rieske KO viability enhancers – cell-based, MELAS cybrids, Rieske KO mouse fibroblasts, CellTiter-Glo, primary screen (AID 1508586;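 active = mean z-score across replicates of 1.96 or higher in either the MELAS or the Rieske mutant cell line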;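 note: z relative to plate mean and SD of compound and empty wells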). The following applies: low glucose. In general terms: Cellular ATP, detected with luciferase, serves as a proxy for viable cell number.
Assay [5] concerns the target NAD(+) hydrolase SARM1 (Homo sapiens) (UniProt Q6SZW1). The assay can be described thus: blocking NAD cleavage by SARM1 SAM-TIR – cell lysate, NAD-Glo luminescence (AID 1508614;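 active = compound whose remaining NAD level is above about 45 nM, limit read from the data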;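 note: higher remaining NAD means stronger inhibition of SARM1 NADase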). The following applies: SAM-TIR HEK293T lysate NADase, at 1 µM, stronger effect = higher value.
The nature of assay [6]: growth inhibition, single agent or in combination, cell-based, chromothripsis tumors, cisplatin or BGB combos (AID 1671449; in the data active = inhibition above about 80%;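 note: cells exposed for 96 hours; 0% = vehicle DMSO and 100% = killing by high DMSO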). The following applies: LFS_MB_P medulloblastoma cells.
Assay [7] is described as follows: growth inhibition, single agent and combos, cell-based, chromothripsis tumors, cisplatin or BGB combos (AID 1671450; in the data active = inhibition above about 80%;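 note: cells exposed to compound for four days; 0% = vehicle DMSO and 100% = cell killing by high DMSO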). The following applies: HDN33 neuroblastoma cells, stronger effect = higher value.
The nature of assay [8]: growth inhibition, single agents and combos, ICB984, cell-based, cisplatin or BGB combos, synergistic combos for chromothripsis tumors (AID 1671451; call rule not given here;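 note: cells exposed for 96 hours before readout; 0% = vehicle DMSO and 100% = killing by high DMSO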). The following applies: ICB984 medulloblastoma cells, drug combinations, stronger effect = higher value.
Assay [9] in a line: growth inhibition, single agents and combos, HTB85, cell-based, BGB or cisplatin IC20 combos, synergistic combos for chromothripsis tumors (AID 1671453; in the data active = inhibition above about 80%;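 note: cells exposed for 96 hours before readout; 0% = vehicle DMSO and 100% = high DMSO killing control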). The following applies: HTB85 osteosarcoma cells, drug combinations, stronger effect = higher value.
Assay [10] can be described thus: compounds altering viability of human ES cells (AID 493140; call rule not given here;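 note: cells exposed to compounds for four days before counting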). The following applies: human embryonic stem cell survival screen; stronger effect = higher value.
[11] abbreviates: measured here: epithelial PC-3E GFP cell survival.
The mark [12] stands for this setting: measured here: mesenchymal TEM4-18 mCherry cell survival.
[13] abbreviates: stronger effect = lower value, cell number ratio, induced over uninduced.
Setting [14] is: measured here: relative caspase fold change +Dox/-Dox.
Setting [15] is: measured here: total cells with miR-34 induction, stronger effect = lower value.
Setting [16] is: measured here: total cells without miR-34 induction.
[17] abbreviates: MELAS cybrid survival, CellTiter-Glo 48 h, stronger effect = higher value.
Setting [18] is: Rieske KO mouse fibroblast survival, CellTiter-Glo 72 h.

Several values for one entry are separate records, joined by “and”; a condition that tells them apart may be missing. Identical values can stand only once. Activity calls are given as the source filed them.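 Rule for the calls, unless noted: active = compounds whose cell count with miR-34 switched on is under 0.7 times the count with it off; inactive = the rest.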 Residues, ends and D or L forms follow the SMILES beside them.

NAD(+) hydrolase SARM1 (Homo sapiens), sequence (Q6SZW1 whole entry, looked up): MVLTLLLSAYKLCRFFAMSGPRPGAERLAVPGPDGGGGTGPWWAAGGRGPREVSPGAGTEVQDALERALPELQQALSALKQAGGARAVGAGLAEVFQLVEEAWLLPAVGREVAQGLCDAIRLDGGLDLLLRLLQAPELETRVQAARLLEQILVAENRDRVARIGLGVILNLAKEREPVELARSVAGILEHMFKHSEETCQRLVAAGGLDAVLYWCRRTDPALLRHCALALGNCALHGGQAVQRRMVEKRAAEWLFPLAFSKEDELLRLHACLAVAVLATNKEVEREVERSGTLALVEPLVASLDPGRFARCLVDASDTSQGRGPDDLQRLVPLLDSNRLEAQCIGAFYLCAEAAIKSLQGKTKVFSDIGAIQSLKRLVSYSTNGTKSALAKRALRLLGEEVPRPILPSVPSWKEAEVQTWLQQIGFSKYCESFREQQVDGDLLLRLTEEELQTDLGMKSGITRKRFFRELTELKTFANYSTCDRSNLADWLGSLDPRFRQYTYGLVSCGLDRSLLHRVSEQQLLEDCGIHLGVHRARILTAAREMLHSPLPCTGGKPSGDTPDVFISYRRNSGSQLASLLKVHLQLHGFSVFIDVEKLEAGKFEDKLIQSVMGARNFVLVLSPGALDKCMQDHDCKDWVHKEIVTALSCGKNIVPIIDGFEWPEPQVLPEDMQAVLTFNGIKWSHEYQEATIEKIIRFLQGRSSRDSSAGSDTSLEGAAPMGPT

`O=C(Nc1ccccc1)c1ccccc1O`: the parasite load remaining in [1] was 67.6% (inactive). Also, the viability (commonly a read-out of living cells in per cent, often relative to untreated cells) in assay [1] amounted to 101%. The red/green cell ratio (normalised) in assay [2] is 1 (inactive). The normalised cell number in [2] (setting [11]) and in assay [2] (setting [12]) was 1.39 in each case. Moreover, the fold change is 0.912 (inactive) and 0.877 (inactive) in assay [3] (setting [13]); 0.72 and 3.66 in [3] (setting [14]). The cell count was 7720 and 10000 in [3] (setting [15]); 8460 and 11400 in assay [3] (setting [16]). Besides, the z-score in [4] (setting [17]) is -0.183 (inactive); in assay [4] (setting [18]), -0.206. Further, the remaining NAD in [5] is 10 nM (inactive). The inhibition – broadly, the change of the read-out against control, counted positive when it falls – in [6] (at 0.5 µM, stronger effect = higher value) was -6.1% (inactive); in assay [6] (measured here: combination with BGB IC20, at 0.005 µM) it was 6.63%; in assay [6] (measured here: combination with BGB IC40, at 0.005 µM) it was 36%; in assay [6] (measured here: combination with BGB IC40, at 0.05 µM), -10.8%; in [6] (measured here: combination with cisplatin, at 0.5 µM, stronger effect = higher value) it was -0.1%; in [6] (measured here: combination with cisplatin, at 5 µM, stronger effect = higher value) it was 3.47%. The inhibition in assay [7] (BGB combo, at 5 µM) was 22.1%; in assay [7] (at 0.5 µM), 6.53% (inactive); in assay [7] (cisplatin combo, at 5 µM), 16.8%; in [7] (measured here: with BGB IC20 combination, at 0.5 µM), 4%; in [7] (measured here: with cisplatin IC20 combination, at 0.5 µM), 11.1%; in assay [7] (single agent, at 5 µM), 27.8%. In addition, the inhibition was -13.9% in [8] (BGB IC20 combo, at 0.005 µM); -1.37% in assay [8] (BGB IC40 combo, at 0.005 µM); 0.369% in assay [8] (BGB IC40 combo, at 0.05 µM); -10.1% (inactive) in [8] (at 0.5 µM); 0.369% in assay [8] (cisplatin combo, at 0.05 µM); -23.4% in assay [8] (cisplatin combo, at 0.5 µM). Moreover, the inhibition in assay [8] (cisplatin combo, at 5 µM) was -15.5%; in [8] (measured here: 5 uM single agent, at 5 µM), 19.2%; in [9] (at 0.5 µM), 1.9% (inactive); in assay [9] (measured here: with BGB IC20, at 0.5 µM), -7.23%; in [9] (measured here: with BGB IC20, at 5 µM) it was 16.9%; in assay [9] (measured here: with cisplatin IC20, at 0.5 µM), 3.88%. The inhibition in assay [9] (measured here: with cisplatin IC20, at 5 µM) came to 16.9%; in [9] (single agent, at 5 µM), 20.7%.

As for `CC(C)Nc1ncccn1`, the red/green cell ratio (normalised) in assay [2] was 0.89 (inactive). Besides, the normalised cell number was determined as 1.16 in [2] (setting [11]) and 1.03 in assay [2] (setting [12]). The fold change in assay [3] (setting [13]) was 0.885 (inactive); in [3] (setting [14]), 0.978. The cell count amounted to 8370 in [3] (setting [15]) and 9450 in assay [3] (setting [16]). Further, the remaining NAD in [5] is 10 nM (inactive).

Consider `CC(C)[C@H](NC(=O)[C@H](CC(=O)O)NC(=O)[C@H](CCCCN)NC(=O)[C@@H](N)CCCN=C(N)N)C(=O)N[C@@H](Cc1ccc(O)cc1)C(=O)O` (H-RKDVY-OH), for which, in assay [2], the red/green cell ratio (normalised) is 0.91 (inactive). The normalised cell number stood at 1.09 in [2] (setting [11]) and 0.99 in assay [2] (setting [12]). Further, the figures for the fold change in [3] (setting [13]) and in assay [3] (setting [14]) were 0.895 (inactive) and 0.732, respectively. Further, the results for the cell count in assay [3] (setting [15]) and in assay [3] (setting [16]) were 8230 and 9190, respectively. Besides, the remaining NAD in [5] is 10 nM (inactive).

With `Nc1ccccc1S(N)(=O)=O`, the survival in assay [10] is 5.17 (inactive). Besides, the parasite load remaining in [1] is 63.3% (inactive). In assay [1], the viability was found to be 93.8%. Also, the red/green cell ratio (normalised) in assay [2] was 0.77 (inactive). Also, the values for the normalised cell number in assay [2] (setting [11]) and in assay [2] (setting [12]) were 1.18 and 0.91, respectively. Also, the fold change in assay [3] (setting [13]) is 0.888 (inactive); in assay [3] (setting [14]), 1.35. Also, the cell count turned out to be 9840 in assay [3] (setting [15]) and 11100 in [3] (setting [16]). For the same molecule, the z-score was 0.695 (inactive) in assay [4] (setting [17]) and -0.362 in assay [4] (setting [18]).

In the case of `C=COCC(F)(F)F`, in [2], the red/green cell ratio (normalised) is 0.85 (inactive). Besides, the results for the normalised cell number in assay [2] (setting [11]) and in assay [2] (setting [12]) were 1.12 and 0.96, respectively. For the same molecule, the values for the fold change in assay [3] (setting [13]) and in assay [3] (setting [14]) were 0.911 (inactive) and 0.971, respectively. Besides, the cell count in assay [3] (setting [15]) is 9000; in assay [3] (setting [16]), 9870. In addition, in assay [5], the remaining NAD was 10 nM (inactive).

Regarding `CCC(=O)O[C@H](CC(=O)O)C[N+](C)(C)C`, the red/green cell ratio (normalised) in [2] is 1.18 (inactive). Besides, the normalised cell number in [2] (setting [11]) is 1.03; in [2] (setting [12]), 1.22. Also, the values for the fold change in assay [3] (setting [13]) and in assay [3] (setting [14]) were 0.986 (inactive) and 0.77, respectively. In addition, the cell count is 8930 in assay [3] (setting [15]) and 9060 in assay [3] (setting [16]). In addition, the remaining NAD in assay [5] was 10 nM (inactive).

Take `CCCCCCCCCCCCCCCC(=O)OCC(O)[C@H]1OC(=O)C(O)=C1O` (stereo partly drawn): in assay [1], the parasite load remaining was 30.5% (inactive). In addition, in [1], the viability came to 230%. The red/green cell ratio (normalised) in [2] was 1.11 (inactive). Besides, the normalised cell number in assay [2] (setting [11]) came to 1.1; in [2] (setting [12]), 1.22. Also, the fold change was 1.02 (inactive) and 0.87 (inactive) in [3] (setting [13]); 0.52 and 0.622 in [3] (setting [14]). Moreover, the cell count was 7640 and 11300 in assay [3] (setting [15]); 7530 and 13000 in assay [3] (setting [16]). In addition, the z-score is -0.179 (inactive) in assay [4] (setting [17]) and -0.164 in assay [4] (setting [18]).

These data come from PubChem BioAssay.
